# Reference: PubChem BioAssay (Tox21)
# Results filed as inconclusive are left out. Unmarked numbers belong to inactive results. Calls of active or inactive are those of the source. Calls come from the whole dose curve.
# Assay: p53 small molecule agonists, cell-based qHTS assay with rat liver microsomes: qHTS cell viability counter screen (AID 1963580); note: nearly all actives have a fitted effect of over 45% in size
# Settings: p53RE-bla HCT-116 + rat microsomes, ATP viability, 16 h; series mostly up to 66 µM; activity change, negative = cytotoxicity: at the top concentration
# Text: National Center for Advancing Translational Sciences [NCATS]
# Division of Preclinical Innovation [DPI]
# U.S. Environmental Protection Agency [EPA]
# National Institutes of Environmental Health Sciences [NIEHS]
# National Toxicology Program [NTP]
# U.S. Food and Drug Administration [FDA]
# p53, a tumor suppressor protein, is activated following cellular insult, including DNA damage and other cellular stresses. The activation of p53 regulates cell fate by inducing DNA repair, cell cycle arrest, apoptosis, or cellular senescence. The activation of p53, therefore, is a good indicator of DNA damage and other cellular stresses. The CellSensor p53RE-bla HCT-116 cell line contains a stably integrated beta-lactamase reporter gene under control of the p53 response elements. The activation of the reporter gene under culture conditions can be detected by fluorescence intensity. This cell line was used to screen the Tox21 10K compound library in the condition of presence of rat liver microsomes and to identify agonists that activate the p53 signaling pathway after in vitro metabolic activation (Ooka et al., Archive of Toxicology 96:1975-1987, 2022). The cytotoxicity of the Tox21 compound library against the p53 RE-bla HCT-116 cell line was tested in parallel by measuring the intra cellular ATP content in the same wells.
# Tox21 Assay Protocol Summary:
# The p53RE-bla cells were dispensed at 4,000cells/3ul/well in 1536-well black-clear bottom plates. After the assay plates were incubated at 37 C, 5% CO2 incubator for 5 hours, 23 nL of compounds dissolved in DMSO, positive controls or DMSO only was transferred to the assay plate. Following compound addition, 3 uL of rat liver microsomes (Molecular Toxicology, Boone, NC) at final concentration of 0.5 mg/mL and 1uL of B-Nicotinamide adenine dinucleotide 2'-phosphate (NADPH) at final concentration of 0.5 mg/mL were transferred to the assay plate. The plates were incubated at 37 C for 16 hours. 1 uL of LiveBLAzer detection mixture was added to each well and the plates were incubated at room temperature in the dark for 2 h. Fluorescence intensity at 460 and 530 nm emission and 405 nm excitation were measured by an Envision plate reader. For cell viability readout that measures cytotoxicity, 4 ul/well of CellTiter-Glo reagent was added into the assay plates using a Flying Reagent Dispenser. After 30 min incubation at room temperature, the luminescence intensity in the plates was measured using a ViewLux plate reader.
# % is set by controls: 0 for no effect and ±100 for the full control effect.
Compound,"activity change, negative = cytotoxicity",Potency
OCCOc1ccc(OCCO)cc1,-6.22%,–
C=C(C)C(=O)OCCOCCOCCOC(=O)C(=C)C,–,inactive
Cc1cc(O)cc(C)c1Cl,–,inactive
Cc1ccccc1S(=O)(=O)O,7.28%,–
NC(=O)NC1N=C([O][Al])NC1=O (stereo not given),1.12% [at 30.3 µM],–
ON(Cc1ccccc1)Cc1ccccc1,0.617%,–
CC(C)(O)Cc1ccccc1,-1.84%,–
Oc1ccc2cc(SSc3ccc4cc(O)ccc4c3)ccc2c1,–,inactive
O=C1OC(=O)C2CC=CCC12 (stereo not given),-6.88%,–
C=C[Si](OC(=C)C)(OC(=C)C)OC(=C)C,-4.56%,–
Nc1cc(C(Cl)=C(Cl)Cl)c(S(N)(=O)=O)cc1S(N)(=O)=O,-2.73% [at 30.3 µM],–
CCOC(=O)O[C@]1(C(=O)OCCl)CC[C@H]2[C@@H]3CCC4=CC(=O)C=C[C@]4(C)[C@H]3[C@@H](O)C[C@@]21C,8.9% [at 30.3 µM],–
C=CC(C)(CCC=C(C)C)OC=O (stereo not given),5.39%,–
O=C(Oc1ccccc1)c1ccccc1,–,inactive
CCCCOC(=O)CCS,3.38%,–
CO[Si](CCCOCC1CO1)(OC)OC (stereo not given),–,inactive
COC(=O)Cc1cccc2ccccc12,1.31%,–
NC(=O)NS(=O)(=O)c1ccc(Cl)cc1,-5.84% [at 30.3 µM],–
C1CCCNCCC1,1.4%,–
O=C(O)c1ccc(O)cc1O,0.449%,–

Compound,"activity change, negative = cytotoxicity",Potency
O=C1OC(=O)c2c(Cl)c(Cl)c(Cl)c(Cl)c21,–,inactive
CC(=C(CCOC(=O)C(C)C)SSC(CCOC(=O)C(C)C)=C(C)N(C=O)Cc1cnc(C)nc1N)N(C=O)Cc1cnc(C)nc1N,-0.0679% [at 30.3 µM],–
CC(=O)O[C@@H]1CC2C3CCc4cc(OC(=O)c5ccccc5)ccc4C3CCC2(C)[C@H]1OC(C)=O (stereo not given in full),-1.37% [at 30.3 µM],–
CC(=O)Nc1c(I)cc(I)c(C(=O)O)c1I,-3.9% [at 30.3 µM],–
Cc1ccc(S(N)(=O)=O)cc1,–,inactive
CC(C)=CCC[C@H](C)CC=O,4.64%,–
NS(=O)(=O)c1ccc(N2CCCCS2(=O)=O)cc1,-0.0095% [at 30.3 µM],–
BrC1CCC(Br)C(Br)CCC(Br)C(Br)CCC1Br (stereo not given),–,inactive
C=C(C)[C@H]1CC=C(C)CC1,1.98%,–
O=C(O)c1ccccc1OP(=O)(O)O,0.443% [at 30.3 µM],–
COC(OC)C(C)c1ccccc1 (stereo not given),-0.634%,–
CCCCCCOCCOCCO,–,inactive
C=CCCCCCCCC,-3.21%,–
COc1c(Cl)ccc(Cl)c1C(=O)O,–,inactive
CO[C@@]1(NC(=O)C(C(=O)O)c2ccc(O)cc2)C(=O)N2C(C(=O)O)=C(CSc3nnnn3C)CO[C@@H]21 (stereo not given in full),-3.96% [at 30.3 µM],–
O=S(=O)(O)c1ccccc1O,5.53%,–
CC(C)CCO,0%,–
O,–,inactive
CCCOC(C(=O)OC1CCN(C)CC1)(c1ccccc1)c1ccccc1,5.43% [at 30.3 µM],–
O=C(O[C@@H]1Cc2c(O)cc(O)cc2O[C@@H]1c1cc(O)c(O)c(O)c1)c1cc(O)c(O)c(O)c1,1.23%,–
